# Most compounds without a hit are left out; they make up all but 18% or so of the library.
# RORg inh: blocks mouse ROR gamma transcriptional activity | Drosophila S2 Gal4-RORgamma UAS-luciferase reporter, 20 h | Potency, µM (titrated, usually from 53.6 µM), for inactives: at the highest dose activity change, negative = inhibition, actives largely listed as inhibitors | 310,000 compounds, 5.4% hits | AID 2551; further: potency means the concentration at half of the fitted maximal effect; nearly all actives have a fitted effect of over 60% in size
# Target sequence (P51450 whole entry, looked up, the tested form may be a part): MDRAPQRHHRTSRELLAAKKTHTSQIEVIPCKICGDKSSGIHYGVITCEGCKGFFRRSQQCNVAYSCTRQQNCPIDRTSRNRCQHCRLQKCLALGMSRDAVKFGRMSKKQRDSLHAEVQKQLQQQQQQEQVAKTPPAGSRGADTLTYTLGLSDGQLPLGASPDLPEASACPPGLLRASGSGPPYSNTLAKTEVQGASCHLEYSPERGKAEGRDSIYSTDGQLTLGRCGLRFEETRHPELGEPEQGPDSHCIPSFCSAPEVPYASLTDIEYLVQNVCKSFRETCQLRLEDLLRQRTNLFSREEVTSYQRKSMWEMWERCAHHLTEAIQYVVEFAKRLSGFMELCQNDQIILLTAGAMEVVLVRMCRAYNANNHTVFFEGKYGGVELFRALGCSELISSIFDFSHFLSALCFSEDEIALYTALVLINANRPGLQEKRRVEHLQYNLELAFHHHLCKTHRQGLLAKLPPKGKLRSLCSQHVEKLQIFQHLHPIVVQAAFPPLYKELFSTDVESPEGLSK
#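 ROR gamma transcriptional activity was tracked as Gal4-UAS luciferase output in stably transfected Drosophila Schneider cells, with compound added 1 hr before 700 uM copper sulfate induction and a 20 hr ambient-temperature incubation.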
# TDP1 cell CPT: growth inhibition of DT40 Tdp1-/-;hTDP1 cells with camptothecin (screen for TDP1 inhibitors) | chicken DT40 Tdp1-/-;hTDP1 cells + 20 nM CPT, ATP luminescence, 48 h | Potency, µM (series often up to 46.2 µM), without a hit: at the top dose activity change, negative = growth inhibition, hits mostly inhibitors | 420,000 compounds, 12% hits | AID 686979; further: potency means the concentration at half of the fitted maximal effect; nearly all actives have a fitted effect of over 55% in size
#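 Chicken DT40 Tdp1-/- cells complemented with human TDP1, 400 cells/well, exposed to compounds plus 20 nM camptothecin for at least 48 h at 37 C; viability read as ATP content by CellTiter-Glo luminescence.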
# Gal4-VP16 FLuc: Gal4-VP16 reporter inhibition counter-screen. Drosophila S2 Gal4-VP16 UAS-luciferase, luminescence, 20 h. Potency, µM (highest dose often 53.6 µM), for inactives: top-dose activity, negative = inhibition, actives largely listed as inhibitors. 310,000 compounds, 3.5% hits. AID 2546;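 further: Gal4-VP16 expression switched on by copper sulfate through the metallothionein promoter; potency means the concentration at half of the fitted maximal effect; nearly all actives have a fitted effect of over 50% in size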
# TDP1 cell noCPT: qHTS for Inhibitors of human tyrosyl-DNA phosphodiesterase 1 (TDP1): qHTS in cells in absence of CPT | DT40 Tdp1-/- hTDP1 cells, no CPT, ATP luminescence, 48 h | Potency, µM (doses to about 46.2 µM), without a hit: at the top dose activity change, negative = growth inhibition, most hits filed as inhibitors | 420,000 compounds, 15% hits | AID 686978, 2013; further: potency means the concentration at half of the fitted maximal effect; nearly all actives have a fitted effect of over 55% in size
#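 Chicken DT40 Tdp1-/- cells complemented with human TDP1, screened without camptothecin (DMSO vehicle only), 400 cells/well. Compounds pin-transferred, cells incubated at 37 °C for at least 48 hr. Growth read as ATP-dependent luminescence (CellTiter-Glo, 30 min at RT).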
# LDHA block: LDHA (human) enzyme inhibition; P00338; purified LDHA, NADH/diaphorase-resazurin fluorescence; active compounds read low; activity change, % (values are at about 110 or 230 µM); 480,000 compounds, 0.15% hits; AID 1347041; in the data active means activity change below about -30%; inconclusive means mostly about -25% to -30%;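 further: plate controls were DMSO wells for no effect and wells without enzyme for full effect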
#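 Human LDH5 at 2 nM final in Tris HCl pH 7.4 with 0.06 mM NADH and 0.2 mM pyruvate, reacted 5 minutes at room temperature. Remaining NADH coupled via diaphorase/resazurin; resorufin fluorescence read at 0 and 20 minutes, normalized to enzyme-free and DMSO wells.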
# IL-1B inflam inh: inhibitors of inflammasome signaling (IL-1 beta secretion) | THP-1 LPS/ATP IL-1B secretion, AlphaLISA, 16 h; active compounds read low | activity change, % at 57.5 µM | 360,000 compounds, 4.7% hits; in the data active means activity change below about -50%; inconclusive means mostly about -30% to -49%
#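 Secreted IL-1B measured by AlphaLISA bead assay after 16 h compound exposure of THP-1 cells; compounds (final up to 57.5 uM) added 1 h before LPS (250 ng/mL) and ATP (1.25 mM) stimulation; lower signal means less secretion.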
# An asterisk follows results filed as active; ? = inconclusive; . = not tested or not shown. Unless noted, the call rests on the fitted dose curve; in most records, active means well fitted curve in the direction sought with a large enough effect; inconclusive means small, poorly fitted or top-dose-only effect, or another doubt; inactive means no such curve, though single readings can be large; an effect the other way counts as inactive or inconclusive. Unless noted, on the % scale 0 is the no-effect control and ±100 the full control effect.
SMILES,RORg inh,TDP1 cell CPT,Gal4-VP16 FLuc,TDP1 cell noCPT,LDHA block,IL-1B inflam inh
Cc1c(C(=O)NCc2cccc(Cl)c2)sc2nc3n(c(=O)c12)CCCC3,.,?,.,?,-4,.
O=S(=O)(CCSc1nc2ccccc2o1)Cc1ccccc1,-10%,-30%,-5%,-22%,3,-26
O=C(Cc1ccc2c(c1)OCCO2)Nc1cc(Cl)ccc1N1CCOCC1,.,16µM*,.,?,-3,22
CCOc1ccc2oc(=O)cc(CN3CCN(C(=O)c4ccc(Cl)cc4)CC3)c2c1,.,?,.,21µM*,-2,.
CCOC(=O)c1cc(-c2ccccc2)n(CCC(=O)Nc2cc(C)cc(C)c2)c1C,.,15µM*,.,15µM*,1,.
COCCNC(=O)c1cccc(OC2CCN(Cc3ccc(C(=O)OC)cc3)CC2)c1,-2%,-11%,-12%,-25%,2,-16
c1ccc(-c2ccc(OCCCNC3CCCC3)cc2)cc1,-7%,15µM*,0%,?,-19,.
COCCn1c(SCC(=O)Nc2ccc(NC(C)=O)cc2)nc2ccccc2c1=O,8%,-21%,-8%,?,-7,39
COc1ccc(N2C(=O)CC(Sc3nc4ccccc4s3)C2=O)cc1 (stereo unspecified),5µM*,2.9µM*,?,3.7µM*,0,9
Cc1ccc2ccc(C(Nc3ccccc3)c3ccc(C(C)C)cc3)c(O)c2n1 (stereo unspecified),.,15µM*,.,12µM*,8,69
C=C(C)CN1CCN(c2nc3c(c(=O)[nH]c(=O)n3C)n2Cc2cc(C)ccc2C)CC1,.,.,.,.,-1,.
CCN(C(=O)COc1cc(=O)n(CC)c2ccccc12)c1cc(Cl)ccc1OC,-12%,?,-1%,21µM*,-6,16
Cc1cc(N2CCC(C)CC2)nc2ccc(NC(=O)c3ccccc3)cc12,.,.,.,.,6,.
COc1ccc(C(C)=O)cc1CN1CCCC(C)C1 (stereo unspecified),.,.,.,.,9,.
CC(NC(=O)c1cccnc1)c1ccc(C(F)(F)F)cc1 (stereo unspecified),.,.,.,.,-1,.
C=CCNC(=S)NCc1ccccc1OC,11µM*,-1%,?,-15%,-9,-7
CC(=O)c1cccc(NC(=O)C2Cc3c(-c4ccccc4Oc4ccccc4)ccnc3O2)c1 (stereo unspecified),.,18µM*,.,16µM*,-9,?
COc1ccc(C2/C=C\CN(C(=O)Nc3ccccc3-c3ccccc3)CC(=O)N2Cc2ccc(F)cc2)cc1 (stereo unspecified),3%,23µM*,6%,?,1,-22
CCCCn1nnnc1C(c1ccccc1)N1CCN(c2ccc(C(F)(F)F)cc2[N+](=O)[O-])CC1 (stereo unspecified),.,?,.,18µM*,-2,-12
COc1cccc(-n2cc(C(=O)NCc3ccc(C)cc3)c3ccccc3c2=O)c1,.,15µM*,.,?,0,.
Cc1cc2c(c(SCC(=O)Nc3cccc(C(F)(F)F)c3)n1)C(=O)OC2,.,.,.,.,3,.
Cc1ccc(S(=O)(=O)N(CC(=O)NC2CC3CCC2C3)c2ccccc2)cc1 (stereo unspecified),.,?,.,?,-43*,-6
CCOc1ccc(-c2nc(CSCC(=O)NCc3ccco3)c(C)o2)cc1,-38%,?,25µM*,?,3,?
CCOc1ccc(NC(=O)c2ccccc2O)cc1,-6%,-16%,0%,?,7,-18
COC(=O)c1ccccc1NC(=O)c1oc2ccc3c(c2c1C)C(=O)CC(C)(C)O3,.,0%,.,-6%,2,.
SMILES,RORg inh,TDP1 cell CPT,Gal4-VP16 FLuc,TDP1 cell noCPT,LDHA block,IL-1B inflam inh
CC(c1ccc(F)cc1)N(C)Cc1nc2sccn2c1Br (stereo unspecified),.,.,.,.,8,.
N=C(CC(O)COc1ccccc1-c1ccccc1)N1CCCCC1 (stereo unspecified),-2%,5.2µM*,-9%,3.3µM*,.,.
COc1ccc(NC(=O)CSc2ccccc2)c(OC)c1,-23%,5%,4%,?,-6,12
COc1cccc(C2C3=C(CC(C)(C)CC3=O)Nc3cc4c(cc32)OCO4)c1 (stereo unspecified),-9%,-22%,14%,-11%,2,?
COc1ccccc1-c1cc(C(=O)N/N=C/C=C/c2ccccc2[N+](=O)[O-])c2ccccc2n1,8.9µM*,18µM*,11µM*,21µM*,3,-51*
Cc1ccc(-c2csc(CCn3nc(C)c4c(C(F)(F)F)cc(=O)[nH]c43)n2)cc1,.,.,.,.,2,.
CCOc1ccc(N2CC(C(=O)Nc3ccc(S(=O)(=O)N4CCOCC4)cc3)CC2=O)cc1 (stereo unspecified),21%,-3%,6%,-8%,-13,-9
O=C(Cn1nnc(-c2ccc(F)cc2)n1)Nc1cccc(S(=O)(=O)N2CCCC2)c1,.,21µM*,.,?,-3,13
O=C(COC(=O)c1ccccc1C(=O)c1ccc(Cl)c([N+](=O)[O-])c1)NC1CC1,?,18µM*,0%,16µM*,-2,-103*
S=C(Nc1ccccc1Cl)Nc1ccc(Cl)cc1Cl,-35%,-12%,1%,?,-7,-10
O=C(Cn1cnc2cc([N+](=O)[O-])ccc2c1=O)Nc1cccc(S(=O)(=O)N2CCCCC2)c1,.,?,.,?,-9,-55*
COc1cccc(Cc2nc3ccccc3nc2SCC(=O)N2CCCCC2C)c1 (stereo unspecified),.,?,.,5.2µM*,1,.
Cc1cc(OCC(=O)Nc2c(C(C)C)cccc2C(C)C)no1,.,13µM*,.,8.2µM*,0,30
CC1CCN(c2ccc(S(=O)(=O)N3CCC(C)CC3)cc2N)CC1,?,21µM*,?,16µM*,0,17
Cc1cc(C)c2oc(=O)cc(CN(C)CCO)c2c1,.,.,.,.,12,.
O=C(Nc1nc(C2C3CC4CC(C3)CC2C4)cs1)c1cc2cc([N+](=O)[O-])ccc2oc1=O (stereo unspecified),2%,12µM*,-7%,9.2µM*,-8,12
N#Cc1ccc2c(c1)nnn2-c1ccccc1,.,7%,.,-1%,-3,.
COCCCNc1ccn2nc(-c3ccccc3)cc2n1,.,-22%,.,-23%,-2,-10

# Bioassay records: PubChem BioAssay, National Center for Advancing Translational Sciences (NCATS)
